Columns and labels:
[1] = biological target: T1, Serine/threonine-protein kinase 3 (Homo sapiens) (UniProt Q13188); details: at 1 µM
T1 sequence (whole entry): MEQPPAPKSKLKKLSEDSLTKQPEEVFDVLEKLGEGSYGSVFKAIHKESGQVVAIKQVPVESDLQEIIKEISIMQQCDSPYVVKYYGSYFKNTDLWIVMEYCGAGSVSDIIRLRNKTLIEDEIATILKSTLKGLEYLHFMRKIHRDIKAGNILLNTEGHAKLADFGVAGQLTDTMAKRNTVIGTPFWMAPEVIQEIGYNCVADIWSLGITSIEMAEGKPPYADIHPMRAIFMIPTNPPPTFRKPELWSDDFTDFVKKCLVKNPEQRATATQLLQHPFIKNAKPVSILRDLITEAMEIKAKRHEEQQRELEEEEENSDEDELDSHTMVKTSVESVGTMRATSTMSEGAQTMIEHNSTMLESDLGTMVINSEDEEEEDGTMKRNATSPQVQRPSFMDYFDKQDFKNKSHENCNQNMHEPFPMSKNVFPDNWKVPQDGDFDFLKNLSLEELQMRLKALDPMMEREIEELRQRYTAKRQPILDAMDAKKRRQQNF

[2] = biological target: T1, Serine/threonine-protein kinase 3 (Homo sapiens); details: at 10 µM
[3] = biological target: Serine/threonine-protein kinase 24 (Homo sapiens) (UniProt Q9Y6E0); details: at 1 µM
[4] = biological target: Serine/threonine-protein kinase 24 (Homo sapiens) (UniProt Q9Y6E0); details: at 10 µM
[5] = biological target: T2, Tyrosine-protein kinase Mer (Homo sapiens) (UniProt Q12866); details: at 1 µM
T2 sequence (whole entry): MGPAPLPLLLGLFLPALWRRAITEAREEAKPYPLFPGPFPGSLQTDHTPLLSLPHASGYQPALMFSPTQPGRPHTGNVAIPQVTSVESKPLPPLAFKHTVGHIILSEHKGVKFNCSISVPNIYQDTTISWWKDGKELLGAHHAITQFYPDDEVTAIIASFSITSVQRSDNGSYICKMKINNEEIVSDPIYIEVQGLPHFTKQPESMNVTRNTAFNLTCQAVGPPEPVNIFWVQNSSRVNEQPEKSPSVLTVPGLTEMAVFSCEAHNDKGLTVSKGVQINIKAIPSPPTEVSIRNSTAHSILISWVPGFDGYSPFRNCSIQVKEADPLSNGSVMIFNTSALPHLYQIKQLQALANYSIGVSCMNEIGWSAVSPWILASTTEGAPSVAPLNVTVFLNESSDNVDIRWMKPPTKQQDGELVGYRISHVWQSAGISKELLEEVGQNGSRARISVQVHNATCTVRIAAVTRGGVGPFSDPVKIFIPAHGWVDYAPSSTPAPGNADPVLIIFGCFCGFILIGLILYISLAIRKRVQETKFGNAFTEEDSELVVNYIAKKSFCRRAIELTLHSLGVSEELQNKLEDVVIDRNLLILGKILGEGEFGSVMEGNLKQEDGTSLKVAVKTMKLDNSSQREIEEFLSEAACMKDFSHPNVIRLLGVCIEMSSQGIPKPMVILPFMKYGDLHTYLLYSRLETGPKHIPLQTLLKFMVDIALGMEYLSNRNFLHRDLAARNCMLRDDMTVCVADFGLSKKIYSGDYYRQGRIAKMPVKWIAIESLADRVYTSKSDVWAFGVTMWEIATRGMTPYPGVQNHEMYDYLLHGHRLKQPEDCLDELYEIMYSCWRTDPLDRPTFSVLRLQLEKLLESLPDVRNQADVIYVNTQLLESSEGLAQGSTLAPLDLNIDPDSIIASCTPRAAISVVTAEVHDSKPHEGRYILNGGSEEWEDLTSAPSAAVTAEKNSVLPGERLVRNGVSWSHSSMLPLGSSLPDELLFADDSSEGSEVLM

[6] = biological target: T2, Tyrosine-protein kinase Mer (Homo sapiens); details: at 10 µM
[7] = biological target: Hepatocyte growth factor receptor (Homo sapiens) (UniProt P08581); details: at 1 µM
[8] = biological target: Hepatocyte growth factor receptor (Homo sapiens) (UniProt P08581); details: at 10 µM
[9] = biological target: MAP kinase-interacting serine/threonine-protein kinase 2 (Homo sapiens) (UniProt Q9HBH9); details: at 1 µM
[10] = biological target: MAP kinase-interacting serine/threonine-protein kinase 2 (Homo sapiens) (UniProt Q9HBH9); details: at 10 µM
[11] = biological target: T3, Muscle, skeletal receptor tyrosine-protein kinase (Homo sapiens) (UniProt O15146); details: at 1 µM
T3 sequence (whole entry): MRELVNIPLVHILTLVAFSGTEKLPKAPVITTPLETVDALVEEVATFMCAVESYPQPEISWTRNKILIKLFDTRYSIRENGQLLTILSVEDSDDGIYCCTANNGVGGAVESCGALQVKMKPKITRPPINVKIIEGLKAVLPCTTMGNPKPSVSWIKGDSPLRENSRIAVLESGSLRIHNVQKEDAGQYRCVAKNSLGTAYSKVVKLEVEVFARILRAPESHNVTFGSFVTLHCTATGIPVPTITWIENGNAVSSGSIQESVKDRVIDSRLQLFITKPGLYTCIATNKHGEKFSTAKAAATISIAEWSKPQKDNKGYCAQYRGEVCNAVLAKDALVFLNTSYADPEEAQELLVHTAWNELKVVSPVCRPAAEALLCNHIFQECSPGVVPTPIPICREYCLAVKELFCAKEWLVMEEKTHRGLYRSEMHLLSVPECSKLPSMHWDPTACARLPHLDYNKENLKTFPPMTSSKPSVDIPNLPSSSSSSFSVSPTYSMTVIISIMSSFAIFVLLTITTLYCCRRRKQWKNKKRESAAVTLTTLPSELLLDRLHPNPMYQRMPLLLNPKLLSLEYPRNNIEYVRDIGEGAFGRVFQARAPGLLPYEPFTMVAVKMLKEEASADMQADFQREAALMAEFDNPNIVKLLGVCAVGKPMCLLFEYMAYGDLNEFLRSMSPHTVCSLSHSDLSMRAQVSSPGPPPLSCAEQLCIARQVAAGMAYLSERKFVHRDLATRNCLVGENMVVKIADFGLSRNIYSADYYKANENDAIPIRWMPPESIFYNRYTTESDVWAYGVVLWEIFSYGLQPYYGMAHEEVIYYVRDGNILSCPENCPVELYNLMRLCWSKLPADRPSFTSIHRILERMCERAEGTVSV

[12] = biological target: T3, Muscle, skeletal receptor tyrosine-protein kinase (Homo sapiens); details: at 10 µM
[13] = biological target: T4, Serine/threonine-protein kinase Nek11 (Homo sapiens) (UniProt Q8NG66); details: at 1 µM
T4 sequence (whole entry): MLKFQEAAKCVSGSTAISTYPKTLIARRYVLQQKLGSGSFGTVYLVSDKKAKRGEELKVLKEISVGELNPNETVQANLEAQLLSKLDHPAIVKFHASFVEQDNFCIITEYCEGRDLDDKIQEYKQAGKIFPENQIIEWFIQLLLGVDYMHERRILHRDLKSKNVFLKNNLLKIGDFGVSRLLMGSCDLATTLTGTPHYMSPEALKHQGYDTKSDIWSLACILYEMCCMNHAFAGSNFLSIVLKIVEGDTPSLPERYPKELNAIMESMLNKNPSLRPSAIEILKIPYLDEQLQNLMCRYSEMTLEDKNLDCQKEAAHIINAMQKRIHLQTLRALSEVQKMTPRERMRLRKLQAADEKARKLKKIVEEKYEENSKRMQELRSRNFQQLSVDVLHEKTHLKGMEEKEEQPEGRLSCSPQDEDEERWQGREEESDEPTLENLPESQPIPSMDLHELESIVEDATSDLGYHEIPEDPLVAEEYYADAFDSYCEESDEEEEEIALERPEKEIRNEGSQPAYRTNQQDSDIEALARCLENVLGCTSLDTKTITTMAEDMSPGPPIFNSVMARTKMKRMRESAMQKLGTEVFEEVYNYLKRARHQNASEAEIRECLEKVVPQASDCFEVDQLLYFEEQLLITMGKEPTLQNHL

[14] = biological target: T4, Serine/threonine-protein kinase Nek11 (Homo sapiens); details: at 10 µM
[15] = biological target: T5, Serine/threonine-protein kinase Nek2 (Homo sapiens) (UniProt P51955); details: at 1 µM
T5 sequence (whole entry): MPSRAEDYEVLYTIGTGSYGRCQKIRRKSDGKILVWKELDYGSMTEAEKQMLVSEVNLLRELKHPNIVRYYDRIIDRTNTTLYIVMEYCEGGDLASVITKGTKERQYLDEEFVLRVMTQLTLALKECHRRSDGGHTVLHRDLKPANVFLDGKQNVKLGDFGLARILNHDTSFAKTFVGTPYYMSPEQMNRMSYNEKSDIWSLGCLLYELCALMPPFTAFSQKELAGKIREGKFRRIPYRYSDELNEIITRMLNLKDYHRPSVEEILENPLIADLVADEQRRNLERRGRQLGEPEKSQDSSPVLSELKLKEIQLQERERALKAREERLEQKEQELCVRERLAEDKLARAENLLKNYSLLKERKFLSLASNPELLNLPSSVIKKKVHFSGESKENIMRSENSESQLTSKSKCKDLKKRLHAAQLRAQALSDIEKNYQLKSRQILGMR

[16] = biological target: T5, Serine/threonine-protein kinase Nek2 (Homo sapiens); details: at 10 µM
[17] = biological target: T6, Serine/threonine-protein kinase Nek3 (Homo sapiens) (UniProt P51956); details: at 1 µM
T6 sequence (whole entry): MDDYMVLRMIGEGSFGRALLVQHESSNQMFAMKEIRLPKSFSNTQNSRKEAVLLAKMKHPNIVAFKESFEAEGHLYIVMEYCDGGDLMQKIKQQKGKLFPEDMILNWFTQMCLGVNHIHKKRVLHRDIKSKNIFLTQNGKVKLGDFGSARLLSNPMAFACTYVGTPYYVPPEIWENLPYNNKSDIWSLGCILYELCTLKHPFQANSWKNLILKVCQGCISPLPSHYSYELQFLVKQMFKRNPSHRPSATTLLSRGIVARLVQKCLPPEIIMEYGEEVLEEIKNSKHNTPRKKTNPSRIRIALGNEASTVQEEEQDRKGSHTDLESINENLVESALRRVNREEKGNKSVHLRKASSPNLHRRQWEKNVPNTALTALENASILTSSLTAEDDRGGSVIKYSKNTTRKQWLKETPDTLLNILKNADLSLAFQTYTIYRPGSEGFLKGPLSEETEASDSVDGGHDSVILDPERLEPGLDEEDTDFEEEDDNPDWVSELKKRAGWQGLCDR

[18] = biological target: T6, Serine/threonine-protein kinase Nek3 (Homo sapiens); details: at 10 µM
[19] = biological target: Serine/threonine-protein kinase tousled-like 2 (Homo sapiens) (UniProt Q86UE8); details: at 1 µM
[20] = biological target: Serine/threonine-protein kinase tousled-like 2 (Homo sapiens) (UniProt Q86UE8); details: at 10 µM

Sequence of MAP kinase-interacting serine/threonine-protein kinase 2 (Homo sapiens) (Q9HBH9 whole entry, looked up): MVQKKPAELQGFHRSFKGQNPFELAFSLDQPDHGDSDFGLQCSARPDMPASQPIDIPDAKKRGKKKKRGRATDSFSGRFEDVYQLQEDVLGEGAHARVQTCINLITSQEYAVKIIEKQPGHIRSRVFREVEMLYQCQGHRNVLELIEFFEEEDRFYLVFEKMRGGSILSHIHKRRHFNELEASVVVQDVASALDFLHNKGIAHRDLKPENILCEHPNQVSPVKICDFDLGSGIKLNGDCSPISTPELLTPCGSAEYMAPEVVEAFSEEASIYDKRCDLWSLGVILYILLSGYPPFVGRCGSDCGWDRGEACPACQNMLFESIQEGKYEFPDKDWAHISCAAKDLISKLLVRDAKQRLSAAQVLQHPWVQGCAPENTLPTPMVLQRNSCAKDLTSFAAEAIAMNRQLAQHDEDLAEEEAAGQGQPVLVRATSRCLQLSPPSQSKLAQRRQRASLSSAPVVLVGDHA
Sequence of Hepatocyte growth factor receptor (Homo sapiens) (P08581 whole entry): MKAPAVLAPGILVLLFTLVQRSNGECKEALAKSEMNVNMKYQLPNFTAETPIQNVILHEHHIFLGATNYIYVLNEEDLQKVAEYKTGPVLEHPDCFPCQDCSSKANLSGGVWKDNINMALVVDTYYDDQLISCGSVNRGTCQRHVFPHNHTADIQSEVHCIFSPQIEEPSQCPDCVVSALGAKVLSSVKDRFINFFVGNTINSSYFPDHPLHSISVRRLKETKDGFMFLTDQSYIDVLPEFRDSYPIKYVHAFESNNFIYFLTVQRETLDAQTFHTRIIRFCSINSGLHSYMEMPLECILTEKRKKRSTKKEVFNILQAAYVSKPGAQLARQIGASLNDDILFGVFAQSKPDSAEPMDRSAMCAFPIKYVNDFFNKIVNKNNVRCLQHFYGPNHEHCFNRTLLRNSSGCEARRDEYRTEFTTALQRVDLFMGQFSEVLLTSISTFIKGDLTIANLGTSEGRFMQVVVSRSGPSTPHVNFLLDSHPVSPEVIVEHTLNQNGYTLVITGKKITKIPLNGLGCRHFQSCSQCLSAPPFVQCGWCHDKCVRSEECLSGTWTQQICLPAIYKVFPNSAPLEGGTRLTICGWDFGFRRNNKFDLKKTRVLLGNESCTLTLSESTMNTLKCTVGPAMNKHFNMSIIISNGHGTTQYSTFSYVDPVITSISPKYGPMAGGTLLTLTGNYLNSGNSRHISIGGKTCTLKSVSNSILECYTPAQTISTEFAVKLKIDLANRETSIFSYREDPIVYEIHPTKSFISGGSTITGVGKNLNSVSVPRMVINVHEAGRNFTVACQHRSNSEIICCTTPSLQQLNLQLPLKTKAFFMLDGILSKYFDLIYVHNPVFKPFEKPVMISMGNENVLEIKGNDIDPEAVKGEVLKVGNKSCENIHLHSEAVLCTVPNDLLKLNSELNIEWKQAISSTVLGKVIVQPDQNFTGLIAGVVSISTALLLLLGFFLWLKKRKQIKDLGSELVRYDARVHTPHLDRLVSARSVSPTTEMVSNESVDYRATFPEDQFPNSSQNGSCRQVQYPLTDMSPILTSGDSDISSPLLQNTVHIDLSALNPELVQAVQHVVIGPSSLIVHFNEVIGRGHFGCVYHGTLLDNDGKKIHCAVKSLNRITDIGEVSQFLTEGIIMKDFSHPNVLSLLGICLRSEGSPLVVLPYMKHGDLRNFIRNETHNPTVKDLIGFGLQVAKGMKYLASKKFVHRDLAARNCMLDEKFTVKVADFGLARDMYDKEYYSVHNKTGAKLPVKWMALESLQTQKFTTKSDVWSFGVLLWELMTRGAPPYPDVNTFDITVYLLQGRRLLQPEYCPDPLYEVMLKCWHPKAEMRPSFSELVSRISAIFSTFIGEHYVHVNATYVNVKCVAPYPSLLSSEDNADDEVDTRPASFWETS
Sequence of Serine/threonine-protein kinase 24 (Homo sapiens) (Q9Y6E0 whole entry, looked up): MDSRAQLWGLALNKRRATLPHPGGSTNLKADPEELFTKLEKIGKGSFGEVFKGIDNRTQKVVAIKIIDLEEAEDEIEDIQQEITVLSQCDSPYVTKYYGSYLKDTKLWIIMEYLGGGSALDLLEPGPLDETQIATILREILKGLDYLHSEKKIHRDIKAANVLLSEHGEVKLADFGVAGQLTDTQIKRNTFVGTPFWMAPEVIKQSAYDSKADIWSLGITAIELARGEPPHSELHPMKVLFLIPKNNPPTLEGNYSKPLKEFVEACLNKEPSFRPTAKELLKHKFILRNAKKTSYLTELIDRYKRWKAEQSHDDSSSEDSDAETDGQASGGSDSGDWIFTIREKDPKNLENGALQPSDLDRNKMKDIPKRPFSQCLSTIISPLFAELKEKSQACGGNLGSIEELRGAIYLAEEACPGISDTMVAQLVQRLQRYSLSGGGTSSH
Sequence of Serine/threonine-protein kinase tousled-like 2 (Homo sapiens) (Q86UE8 whole entry, looked up): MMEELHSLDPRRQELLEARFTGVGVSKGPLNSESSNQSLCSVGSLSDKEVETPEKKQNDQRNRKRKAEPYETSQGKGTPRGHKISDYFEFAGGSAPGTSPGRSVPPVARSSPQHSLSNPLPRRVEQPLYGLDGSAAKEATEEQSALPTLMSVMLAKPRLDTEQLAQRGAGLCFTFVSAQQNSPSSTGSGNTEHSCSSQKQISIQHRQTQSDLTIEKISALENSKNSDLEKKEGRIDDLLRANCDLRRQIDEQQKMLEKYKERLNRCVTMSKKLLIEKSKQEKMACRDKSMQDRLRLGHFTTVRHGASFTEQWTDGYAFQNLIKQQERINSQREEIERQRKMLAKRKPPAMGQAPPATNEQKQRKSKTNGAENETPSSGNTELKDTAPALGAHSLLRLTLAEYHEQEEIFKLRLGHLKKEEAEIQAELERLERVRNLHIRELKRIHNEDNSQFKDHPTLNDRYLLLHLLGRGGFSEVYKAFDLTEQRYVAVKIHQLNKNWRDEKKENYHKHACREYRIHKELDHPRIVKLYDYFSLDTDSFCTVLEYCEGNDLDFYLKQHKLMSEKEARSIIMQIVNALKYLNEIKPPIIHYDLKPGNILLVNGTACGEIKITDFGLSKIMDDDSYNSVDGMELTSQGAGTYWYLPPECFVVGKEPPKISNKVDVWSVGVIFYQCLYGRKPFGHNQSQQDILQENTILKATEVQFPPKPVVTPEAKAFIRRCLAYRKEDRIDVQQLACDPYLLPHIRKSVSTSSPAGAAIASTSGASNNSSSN

| Compound | residual activity [1] [%] | residual activity [2] [%] | residual activity [3] [%] | residual activity [4] [%] | residual activity [5] [%] | residual activity [6] [%] | residual activity [7] [%] | residual activity [8] [%] | residual activity [9] [%] | residual activity [10] [%] | residual activity [11] [%] | residual activity [12] [%] | residual activity [13] [%] | residual activity [14] [%] | residual activity [15] [%] | residual activity [16] [%] | residual activity [17] [%] | residual activity [18] [%] | residual activity [19] [%] | residual activity [20] [%] |
| --- | --- | --- | --- | --- | --- | --- | --- | --- | --- | --- | --- | --- | --- | --- | --- | --- | --- | --- | --- | --- |
| O=C(Nc1cccc(Nc2nccc(Nc3cccc(C(F)(F)F)c3)n2)c1)C1CC1 | 89 | 60 | 72 | 65 | 72 | 70 | 79 | 55 | 70 | 77 | 88 | 3 | 90 | 80 | 94 | 101 | 88 | 33 | 109 | 93 |
| CC[n+]1c(/C=C/N(C)c2ccccc2)n(-c2ccccc2)c2ccc(-c3nc4ccccc4s3)cc21 | 109 | 71 | 78 | 79 | 113 | 48 | 97 | 74 | 104 | 63 | 114 | 58 | 71 | 99 | 83 | 123 | 116 | 92 | 109 | 80 |
| COc1ccc(CNc2nc(N(CCO)CCO)nc3c2ncn3C(C)C)cc1 | 107 | 104 | 65 | 60 | 90 | 60 | 122 | 85 | 99 | 100 | 86 | 73 | 53 | 64 | 90 | 85 | 71 | 90 | 83 | 85 |
| O=C1Nc2cc(Br)ccc2/C1=C1/Nc2ccccc2/C1=N\O | 10 | 5 | 62 | 70 | 26 | 4 | 118 | 97 | 62 | 77 | 80 | 84 | 69 | 45 | 89 | 86 | 65 | 70 | 81 | 48 |
